Measurements published in ChEMBL document CHEMBL3988442, “University of Dundee, Small-Polar-MMV Screening Library” (2021).

Legend:
[1] = target: T1, Aspartate--tRNA(Asp/Asn) ligase (Mycobacterium tuberculosis (strain ATCC 25618 / H37Rv)) (UniProt P9WFW3); experiment: Assay for Asp RNA synthetase-1 from Mycobacterium tuberculosis; assay type: functional; set-up: scale not given: direction of the effect not stated beside the values; conditions: 30 µM; also: in the data most compounds retested in dose-response had high values
T1 sequence (whole entry): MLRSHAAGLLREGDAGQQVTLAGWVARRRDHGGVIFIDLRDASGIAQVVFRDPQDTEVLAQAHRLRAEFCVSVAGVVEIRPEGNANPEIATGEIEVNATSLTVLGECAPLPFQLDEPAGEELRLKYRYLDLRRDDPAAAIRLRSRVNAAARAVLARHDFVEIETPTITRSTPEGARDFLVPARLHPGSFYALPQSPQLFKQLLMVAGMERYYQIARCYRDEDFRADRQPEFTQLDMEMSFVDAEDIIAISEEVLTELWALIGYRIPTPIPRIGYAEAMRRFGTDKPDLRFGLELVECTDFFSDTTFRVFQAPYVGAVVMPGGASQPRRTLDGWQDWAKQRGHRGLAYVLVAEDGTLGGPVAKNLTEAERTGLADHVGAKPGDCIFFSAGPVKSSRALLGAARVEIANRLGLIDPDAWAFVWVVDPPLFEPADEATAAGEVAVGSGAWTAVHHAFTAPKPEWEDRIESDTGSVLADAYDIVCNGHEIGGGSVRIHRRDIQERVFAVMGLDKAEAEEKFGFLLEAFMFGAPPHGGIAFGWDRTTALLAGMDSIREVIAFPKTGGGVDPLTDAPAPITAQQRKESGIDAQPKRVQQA

[2] = target: Shiga toxin 2 (Escherichia coli O157:H7) (UniProt P09385+P09386); experiment: E. coli 0.157:H7 Shiga Toxin SOP - stx2 screening assay; assay type: functional; set-up: scale not given: direction of the effect not stated beside the values; conditions: 30 µM

| SMILES | Percent Effect [1] | Percent Effect [2] |
| --- | --- | --- |
| CN(C)C(=O)NC1COC2(CCN(Cc3nccn3C)CC2)C1 (configuration not stated) | 2.7% | -6.31% |
| CCn1ncc2c1C(COC)CN(Cc1ccsc1)C2 (configuration not stated) | -1.74% | -2.67% |
| CC(=O)NCC(=O)N1Cc2nccn2CC(Cn2cccn2)C1 (configuration not stated) | -1.48% | 0.581% |
| Cc1nc(C)n(C2CCCN(C(=O)CCc3ccncc3)C2)n1 (configuration not stated) | -6.6% | 11.7% |
| CCn1cc(NC(=O)NCC(O)c2ccccc2)cn1 (configuration not stated) | -0.4% | -5.7% |
| CN(Cc1ccccc1)CC(O)Cn1cnc2ccccc2c1=O (configuration not stated) | -0.611% | -4.12% |
| COc1cc2cc(C(=O)N[C@@H](C)C(=O)O)n(C)c2c(OC)c1OC | -3.11% | -30.8% |
| O=C(c1ccc(F)cc1)N1CCN2C[C@H](OCc3ccccn3)C[C@H]2C1 | -1.3% | 10.7% |
| CN(C)c1nc2c(c(N3CCC(O)CC3)n1)CN(CC1CCNC1)CC2 (configuration not stated) | 3.47% | -11.1% |
| CSCc1cccc(S(=O)(=O)NCCCO)c1 | 13.1% | -26.7% |
| CCS(=O)(=O)N(C)c1ccc(C(=O)N2CCCC(C)C2)cc1 (configuration not stated) | -3.31% | -3.21% |
| Cc1ccc(-c2nnc(CN3CCc4cnc(C)nc4C3)o2)cc1 | 2.13% | -61% |
| Cc1cccc(CN2CCc3c(nc(N4CCC(C)CC4)[nH]c3=O)C2)n1 | -2.78% | 10.7% |
| Cc1cnn(CCNCC(=O)NCCOc2ccccc2)c1 | -2.67% | 18.2% |
| Cc1cc(NC(=O)N2CCN(c3nc(C)c(C)s3)CC2)no1 | 0.38% | -22.7% |
| Cc1ccccc1CCNC(=O)C1CC(=O)N(CC(F)(F)F)C1 (configuration not stated) | 4.08% | 9.05% |
| CCc1nnc2n1CCN(C(=O)c1cc(Br)c[nH]1)C2 | -3.52% | -47.9% |
| Cc1nn(C)c(N2CCOCC2)c1CNC(C)c1ccco1 (configuration not stated) | -3.01% | 5.98% |
| Cc1nc(COC[C@@H]2CC[C@H]3[C@H](CCN3S(C)(=O)=O)O2)cs1 | 6.16% | 1.49% |
| O=C(NCCNc1ccc(C(F)(F)F)cn1)c1ccc(Br)cc1F | -0.778% | 38.5% |
| CC1c2ncc(COc3cccnc3)n2CCN1C(=O)C1=CCCC1 (configuration not stated) | -4.09% | -30.8% |
| CCn1c(C)nnc1CN(C)C1CCN(CCn2cccn2)C1 (configuration not stated) | 1.41% | 12.1% |
| CN(C(=O)Cc1c[nH]c2ccccc12)C1CCN(c2ccccn2)CC1 | -1.54% | 5.44% |

| SMILES | Percent Effect [1] | Percent Effect [2] |
| --- | --- | --- |
| CN(Cc1ccc(F)cc1)[C@@H]1CN(C(=O)c2cccs2)C[C@H]1O | 4.22% | -17.2% |
| CC(C)c1cc(C(=O)N2CCN(Cc3ccsc3)CC2)n[nH]1 | -1.06% | 9.72% |
| COCC(=O)N1CC[C@@H]2O[C@H](COCc3ccncc3)CC[C@@H]21 | 4.14% | -2.38% |
| Cc1ccc(NC(=O)C2CSCN2C(=O)c2cc[nH]n2)c(C)c1 (configuration not stated) | -3.15% | 12% |
| Cc1cnc(CNC(=O)NCc2cccnc2N(C)C)s1 | -2.25% | -0.447% |
| CC(NC(=O)C1=NN(C)C(=O)CC1)c1ccc(Cl)cc1Cl (configuration not stated) | -11.1% | -19.3% |
| Cc1nn(C)c(N(C)C)c1CNCC(O)COc1ccccc1 (configuration not stated) | -5.92% | -12% |
| CN(C)c1cc(CNC(=O)c2ccc(F)cc2F)ccn1 | -4.92% | -51.7% |
| O=C(c1cc(Cl)cc(Cl)c1)N1CCN(c2nccs2)CC1 | -0.345% | -14.9% |
| Cc1nn(C)c(N(C)C)c1CNCc1cccc(OCCN(C)C)c1 | -1.92% | 27.4% |
| CCCS(=O)(=O)N1CCC2(CC1)CN(c1ccccn1)CCO2 | 2.47% | -46.8% |
| CCOc1ccc(Cl)cc1CNCCCn1ccnc1 | 0.842% | -32.5% |
| O=c1cccnn1CC1CN(Cc2ccsc2)Cc2nccn2C1 (configuration not stated) | 7.43% | 5.53% |
| CCn1ccnc1CN1CCN(CCC(=O)NC(C)(C)C)CC1C (configuration not stated) | -4.35% | 15.4% |
| CCc1ncc(CNC2CC(=O)N(CCc3cccc(Cl)c3)C2)cn1 (configuration not stated) | -0.729% | -24.9% |
| O=C(Nc1ccccc1F)N(CCO)Cc1ccsc1 | -3.39% | 20.3% |
| CC(=O)Nc1ccc(-n2ccc3nc(N4CCCC4)ncc3c2=O)cc1 | 4.09% | -9.95% |
| Cc1cc(C)n(CCC(=O)N2CCC(c3nc(C(C)C)no3)CC2)n1 | 2.47% | -18.2% |
| CN(C)CC1CN(c2ncnc3[nH]ccc23)CCO1 (configuration not stated) | -0.0146% | -33.5% |
| Cc1ccc(NC(=O)C2CSCN2C(=O)c2cnn(C)c2)c(C)c1 (configuration not stated) | 0.456% | -0.207% |
| O=C(c1n[nH]c(=O)c2ccccc12)N1CCCCC1c1ccn[nH]1 (configuration not stated) | -1.09% | 17.2% |
| Cc1cnc(CN2CCOC(CNc3cccnn3)C2)cn1 (configuration not stated) | -2.97% | 6.13% |
| O=C(NCCN1CCCCCC1=O)c1ccn(-c2ccc(F)cc2)n1 | 3.8% | 14.8% |
